Sampled rows, rich in hits. Any-hit rate of the full collection: about 17%.
TDP1 cell noCPT – qHTS for Inhibitors of human tyrosyl-DNA phosphodiesterase 1 (TDP1): qHTS in cells in absence of CPT; DT40 Tdp1-/- hTDP1 cells, no CPT, ATP luminescence, 48 h; Potency, µM (series often up to 46.2 µM), for inactives: at the top dose activity change, negative = growth inhibition, actives largely listed as inhibitors; hit rate 15% among 420,000; further: on the % scale 0 is the no-effect control and ±100 the full control effect; nearly all actives have a fitted effect of over 55% in size
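Cells were dispensed at 400 per well, compounds added by pin tool, plates incubated ≥48 hr at 37 °C, then CellTiter-Glo added for 30 min at room temperature before luminescence reading. Line: DT40 Tdp1-/- complemented with hTDP1; camptothecin omitted.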
DT40 TDP1 CPT – qHTS for Inhibitors of human tyrosyl-DNA phosphodiesterase 1 (TDP1): qHTS in cells in presence of CPT. chicken DT40 Tdp1-/-;hTDP1 cells + 20 nM CPT, ATP luminescence, 48 h. Potency, µM (series often up to 46.2 µM), for inactives: at the highest dose activity change, negative = growth inhibition, actives largely listed as inhibitors. hit rate 12% among 420,000. AID 686979, 2013; further: on the % scale 0 is the no-effect control and ±100 the full control effect; nearly all actives have a fitted effect of over 55% in size
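Chicken DT40 Tdp1-/- cells complemented with human TDP1, 400 cells/well, exposed to compounds plus 20 nM camptothecin for at least 48 h at 37 C; viability read as ATP content by CellTiter-Glo luminescence.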
TGFb SMAD3 inh – qHTS for Inhibitors of TGF-b; AID 588855, 2011; HepG2 CAGA-GFP TGF-b/SMAD3 reporter, GFP fluorescence, 18 h; TGF-beta stimulated, 500 pg/mL final; Potency, µM (doses to about 46.1 µM), for inactives: at the top dose activity, negative = inhibition, most hits filed as inhibitors; hit rate 1.2% among 410,000; further: on the % scale 0 is the no-effect control and ±100 the full control effect; nearly all actives have a fitted effect of over 65% in size
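First, reporter cells (HEPG2 CAGA-GFP) rested 2 h at 37 degrees C. Next, compounds were pinned in and TGF-beta added to 500 pg/mL final. After 18 h, GFP was imaged per cell and summed per well.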
S2 tox – Viability Counterscreen for Primary qHTS for Inhibitors of ATXN expression; S2 cells (HEK-293 line with an ATXN2-luciferase reporter) viability, CellTiter-Fluor protease fluorescence, 24 h; Potency, µM (top dose mostly 56.7 µM), usual class: cytotoxic; hit rate 0.49% among 400,000; further: nearly all actives have a fitted effect of over 40% in size
ATXN2 expr inh – Primary qHTS for Inhibitors of ATXN expression; HEK-293 ATXN2-luciferase reporter, luminescence, 24 h; Potency, µM (top dose mostly 57 µM), for the others: at the highest dose activity change, negative = inhibition, actives largely listed as inhibitors; hit rate 0.72% among 360,000; further: on the % scale 0 is the no-effect control and ±100 the full control effect; nearly all actives have a fitted effect of over 55% in size
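qHTS (up to 57 uM final) was run with 24 h compound exposure of reporter cells at 37 °C. Each well was multiplexed: SteadyGlo luminescence measured ATXN2-luciferase expression after a fluorogenic Gly-Phe-AFC viability readout (25 uM final).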
HepG2 tox – qHTS for Inhibitors of TGF-b: Cytotox Counterscreen; HepG2 CAGA-GFP viability, ATP luminescence, 18 h; Potency, µM (top dose mostly 46.1 µM), without a hit: top-dose activity change, negative = cytotoxicity, usual class: cytotoxic; hit rate 0.76% among 410,000; AID 588856, 2011
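HepG2 CAGA-GFP cells (1000/well, DMEM with 1% FBS) received compound, then TGF-beta at 500 pg/mL final, and were incubated 18 hours at 37 degrees C. Viability was read by CellTiter-Glo luminescence. Media-only wells were set as complete cell-killing and DMSO as no toxicity.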
The depositor's hits bear a star; i = inactive; ? = inconclusive; nt = no result shown; [ ] = remark or other dose. The call rests on the fitted dose curve; in most records, active means well fitted curve in the direction sought with a large enough effect; inconclusive means small, poorly fitted or top-dose-only effect, or another doubt; inactive means no such curve, though single readings can be large; an effect the other way counts as inactive or inconclusive. Potency means the concentration at half of the fitted maximal effect.

SMILES	TDP1 cell noCPT	DT40 TDP1 CPT	TGFb SMAD3 inh	S2 tox	ATXN2 expr inh	HepG2 tox
CCOc1ccc(OCc2cccc(C(=O)Nc3ccc(CN4CCCCC4)cc3)c2)cc1	21µM*	8.2µM*	0%	?	?	10µM*
CCc1c(C)c2ccc(OCC(=O)NCC3CCC(C(=O)O)CC3)c(C)c2oc1=O (stereo not given)	-17%	0%	1%	i	-18%	-7%
Cc1cc2c(ncn2Cc2ccccc2)c(N)c1C	-27%	-6%	-18%	i	-32%	-20%
Cc1cc(O)cc2c1C1CCC3(C)C(O)CCC3C1C=C2 (stereo not given)	21µM*	?	39%	i	69%	2%
Nc1nc(NCc2ccc(Cl)c(Cl)c2)c2[nH]cnc2n1	13µM*	?	-14%	nt	nt	-21%
CC1(C(=O)NC2CCN(Cc3ccccc3)CC2)CCN1Cc1cc2ccccc2o1 (stereo not given)	-85%	?	-9%	i	-19%	-46%
CCn1ncc(Br)c1C(=O)Nc1c(C)nn(Cc2c(F)c(F)c(F)c(F)c2F)c1C	?	16µM*	11%	i	-10%	-6%
Cc1sc2ncnc(NCC3CCCO3)c2c1C (stereo not given)	9.2µM*	16µM*	-11%	i	-19%	-23%
CC1Cc2ccccc2N1C(=O)COC(=O)Cc1ccc(F)cc1 (stereo not given)	1%	-4%	4%	i	3%	-14%
CCC(C)Nc1cc(C)c(C#N)c2nc3ccccc3n12 (stereo not given)	?	-21%	0%	i	-12%	1%
O=S1(=O)C[C@@H](N2CCC(Cc3ccccc3)CC2)[C@H](COCc2ccccc2)N1	23µM*	18µM*	-17%	i	-3%	-33%
CCOC(=O)N1CCN(C(=O)c2ccc3c(c2)sc2nc(-c4ccccc4)cn23)CC1	?	?	-42%	i	47%	-17%
O=C(c1cccc(F)c1)N1CCC2(CCN(Cc3ccccc3)CC2)CC1	-5%	-2%	nt	nt	nt	nt
COc1ccc(-n2nnc3c(=O)n(CC(=O)Nc4cc(C)on4)cnc32)cc1OC	-11%	0%	1%	i	0%	-13%
O=C(NC(=S)NNC(=O)c1ccccc1[N+](=O)[O-])c1ccc(Br)cc1	-24%	-1%	2%	i	13%	-13%
O=c1[nH]c(-c2ccc3c(c2)OCO3)nc2c1sc(=S)n2-c1ccccc1	?	8%	-2%	i	-8%[11.3 µM]	9%
CC1(C)NC(=O)N(CC(O)CN(c2ccccc2)S(=O)(=O)c2ccccc2[N+](=O)[O-])C1=O (stereo not given)	-6%	9%	2%	i	1%	1%
CCCNC(=O)C1CCC(Cn2c(=O)c3sccc3n(CC(=O)NCc3cccc(OC)c3OC)c2=O)CC1 (stereo not given)	4.1µM*	?	-22%	i	15%	0%
CN(CC(=O)Nc1ccc(F)c(F)c1F)C(=O)CCN1C(=O)C2CCCCC2C1=O (stereo not given)	?	-9%	4%	i	5%	-14%
COCCOc1cc(N)c(Cl)cc1Cl	-14%	15%	21%	i	-23%[11.3 µM]	-25%
CN1/C(=C\C(=O)c2cccnc2)C(C)(C)c2ccccc21	?	-64%	-16%	nt	nt	-9%
Cc1ccc(NC(=O)CN(C)C(=O)COc2cccc3cccnc23)cc1	2.9µM*	3.7µM*	?	?	-7%	-28%
CSc1nn(CC(=O)Nc2ccc(C)cc2C)c(N)c1S(=O)(=O)c1ccc(Cl)cc1	?	?	?	?	?	-37%
Clc1ccccc1/C=N/NC1=Nc2cccc3cccc1c23	?	?	26%	13µM*	-35%	-51%
COc1ccc(CCNC(=O)COc2ccc(N(C)S(=O)(=O)c3ccc(C)cc3)cc2)cc1OC	16µM*	?	-11%	i	-16%	9%
SMILES	TDP1 cell noCPT	DT40 TDP1 CPT	TGFb SMAD3 inh	S2 tox	ATXN2 expr inh	HepG2 tox
Cc1ccc(NC(=O)CC2(CC(=O)O)CCCC2)c(C)c1	-1%	13%	-1%	i	-9%	-1%
Cc1ccccc1NC(=O)N1CCCC(c2nc(-c3ccc(F)cc3)no2)C1 (stereo not given)	-20%	?	-1%	i	-6%	-5%
COc1ccc(C(=O)/C=C/c2ccc(N3CCCCC3)c([N+](=O)[O-])c2)c(OC)c1	21µM*	?	0%	?	?	-67%
N#CC1=C(N)N2C(=C(C#N)C13CCCCC3)SC1CCCCC12O (stereo not given)	13µM*	10µM*	4%	i	-9%	-30%
CCOc1ccccc1CNC(=O)c1ccc(Cn2c(SCc3ccccc3)nc3cccnc32)cc1	?	?	?	nt	nt	-18%
O=C(O)c1cc(-c2ccc(Cl)cc2)n(-c2cccc(Cl)c2)n1	-20%	?	6%	i	-16%	-6%
COc1ccc(C(=O)CCNc2ccc3c(c2)OCCO3)cc1	13µM*	15µM*	-27%	i	15%	-29%
Cc1cc(C)c(Cn2c3ccccc3c3cnn(CC(=O)NCCCc4ccccc4)c(=O)c32)c(C)c1	21µM*	18µM*	-12%	i	-2%	-9%
O=C(Nc1ccc(-c2cn3ccccc3n2)cc1)c1cccs1	15µM*	18µM*	?	i	?	-157%
CC1CCN(C(=O)c2[nH]cnc2C(=O)N[C@@H](CCCCNC(=O)OC(C)(C)C)C(=O)OC(C)(C)C)CC1	?	?	-22%	i	-8%	-13%
C[C@H](CO)N1C[C@H](C)[C@@H](CN(C)C(=O)Nc2ccc3c(c2)OCO3)Oc2c(NC(=O)Nc3ccc(C(F)(F)F)cc3)cccc2C1=O	?	13µM*	?	nt	-2%	-81%
Cc1ccc(NC(=S)C2=C(O)c3ccccc3N(C)S2(=O)=O)cc1	21µM*	?	-2%	i	-6%	1%
Cc1cc(C)cc(-n2c(C)c3c(C)nnc(C)c3c2C)c1	7.3µM*	8.2µM*	-5%	i	-22%	0%
O=C(CCC(=O)N1CCN(c2cccc(Cl)c2)CC1)N1CCN(c2ccccc2)CC1	8.2µM*	18µM*	?	i	?	-27%
COc1ccc(-c2nn(-c3ccccc3)cc2/C=N/NC(=O)c2cccc(S(=O)(=O)Nc3ccccc3Cl)c2)cc1	?	?	-19%	i	36%	-6%
O=C(NCCCN1CCOCC1)c1ccc2nc(Cc3ccccc3F)oc2c1	2%	10%	2%	i	28%	3%
